Many of the other results were omitted from the sample, so hits are more common in it than they were.
Pf Dd2 growth – Plasmodium falciparum Dd2 growth inhibition; P. falciparum Dd2 growth, SYBR Green, 72 h; Potency, µM (series often up to 28.9 µM), for the others: at the top dose activity, negative = inhibition, hits mostly inhibitors; 120,000 compounds, 4.3% hits; AID 1347417; active = well fitted inhibition curve with a large enough effect;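 also: plate controls were DMSO vehicle for no effect and reference drug for full effect; nearly all actives have a fitted effect of over 65% in size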
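Infected erythrocytes (Dd2, 0.3% parasitemia, 2.5% hematocrit final) are added to compound in RPMI-1640/Albumax II medium, grown 72 h at 37C in low oxygen, then lysed with saponin/Triton-X containing SYBR Green and read by fluorescence.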
The depositor's hits bear a star; i = inactive; [ ] = dose if it differs, or a comment. Potency is read from the fitted curve at half-maximal effect.

SMILES	Pf Dd2 growth
CCN1C(=O)c2ccccc2S(=O)c2ccc(C(=O)N3CCN(c4ccc(F)cc4)CC3)cc21 (stereo not given)	8.9µM*
CCOC(=O)c1[nH]c2c(c1Cc1ccccc1C)C(=O)CC(c1ccccc1)C2 (stereo not given)	8.9µM*
COc1ccc2c(Sc3ccccc3)c(C(=O)NCCCN3CCCCC3)[nH]c2c1	11µM*
CSc1ccc(CCNC(=O)c2ccc3c(c2)c(C)c(C)n3Cc2ccc(F)cc2)cc1	9%
C[S+](=O)([O-])N1Cc2ccccc2OC2(CCN(C(=O)CCc3ccc(O)cc3)CC2)C1	-5%
CCc1ccc2oc(-c3cc(NC(=O)c4cccs4)ccc3Cl)nc2c1	-16%
CCN1C(=O)C2CC3(CCN(C(=O)c4sc(C)nc4C)CC3)CN2C1=O (stereo not given)	-15%
COc1ccccc1CCC(=O)N1CCN(c2cc(-c3cccs3)[nH]n2)CC1	i
Cc1cc(N2CCN(C)CC2)nc2ccc(NC(=O)c3ccc(C(C)(C)C)cc3)cc12	6.3µM*
COc1cccc(-c2cc3c(=O)n(CCNC(=O)c4cc5ccccc5[nH]4)ccn3n2)c1	i
Cc1ccc(CNC(=O)c2ccc(Nc3nc4ccccc4n4nnnc34)cc2)cc1	-3%
CN(C1CCc2ccccc2C1)[S+](=O)([O-])c1cccs1 (stereo not given)	0%[44.1 µM]
COc1cccc(CN2C(=O)OC3(CCN(C(=O)C(C)C)CC3)C2(C)c2cccnc2)c1 (stereo not given)	i
CN1[C@@H](CCC(=O)N2CCC(O)CC2)CNC(=O)[C@@H]2[C@H]1CCN2Cc1nc2ccccc2n1C	i
N#Cc1cccc(CN2CCCCCNC(=O)[C@@H]3CCC[C@@H]32)c1	-9%
COC(=O)c1cc2n(n1)CCCN(C(=O)c1cc(C)nc3ccc(C)cc13)C2	-2%
CCCOc1ccccc1CCCNC(=O)[C@H]1CCC[C@@H](O)C1	-12%
COCCOCC(=O)N1C[C@@H](Oc2ccccc2)C[C@H]1C(=O)N1CCOCC1	-3%
Cc1ccc(N2C(=O)c3n[nH]c(C)c3C2c2ccc(Cl)cc2)cc1 (stereo not given)	-18%
COc1cccc(OCc2cc(C(=O)N3CCCCC3c3cccnc3)n[nH]2)c1 (stereo not given)	i
COCc1cc(C)nc2sc(C(=O)Nc3ccccc3O)c(N)c12	8.9µM*
Cc1ccc(C(C)C)c(OCC(=O)Nc2cccc(-c3nc4ncccc4o3)c2)c1	-14%
Cc1ccccc1C(=O)N1C[C@@H](COCC2CC2)[C@H](c2ccncc2)C1	-23%
CCC[C@@H]1CN(S(=O)(=O)c2ccc(OC(F)F)cc2)C[C@H]1N(C)C	5.6µM*
Cc1cc(NC(=O)CN2C(=O)NC(c3ccc(Cl)cc3)C3=C2COC3=O)ccc1Br (stereo not given)	-1%
SMILES	Pf Dd2 growth
CC1(C)CC(=O)C=C(C(=O)N2CCCC(N3CCN(c4ccccc4F)CC3)C2)O1 (stereo not given)	-10%
COc1ccc(-c2ccc3c(c2)C(=O)N2CC[C@H](NC(=O)CSC)[C@H]2C(=O)N3)cc1	i
O=C(c1ccccc1)N1CCC2(CN[S+](=O)([O-])c3ccccc3N2)C1 (stereo not given)	15%
O=C(Nc1ccccc1)N1CCC2(CC1)C(=O)NCN2Cc1ccc(Cl)cc1	3.2µM*
CCc1ccc2nc(C)cc(C(=O)N3CCN(c4ccccc4)C(=O)C3)c2c1	i
CC(Cc1ccc2c(c1)OCO2)CN1CCC(CO)(CN2CCCC2)CC1 (stereo not given)	5µM*
Cc1cc(C)cc(NC(=O)CN2C(=O)c3ccccc3Sc3ccc(C(=O)N4CCOCC4)cc32)c1	2%
COc1cccc(NC(=O)Nc2cccc(-c3cn4cccnc4n3)c2)c1	i
Cn1cc(CNC(=O)C[C@@H]2C[C@H]3O[C@H](CNC(=O)NCc4ccccc4)[C@@H](O)[C@H]3O2)cn1	-12%
O=C(NCC(c1cccnc1)N1CCCCC1)c1cn2c(n1)CNCC2 (stereo not given)	9%
CN1CCC2(CCC1=O)CN(C(=O)Cn1ncnn1)CCN2C (stereo not given)	-11%
CC(C)n1cc(CN2CCC(Oc3ccc(C(=O)NC4CCCC4)cc3Cl)CC2)cn1	-10%
O=C(Nc1ccccc1)N1CCn2c(nn(-c3ccc(F)cc3)c2=O)C1	-28%
COc1cncc([C@@H](NC(=O)c2ccc3c(c2)CCC3)C2CC(O)C2)c1 (stereo not given in full)	1%
O=C1Nc2ccccc2OCC12CCN([S+](=O)([O-])c1ccccc1)CC2	9%
COCCNc1ncnc2c1CN(C1CCNCC1)C(=O)CN2C	8%
COc1ccc(-c2noc([C@@H]3CCCN3C(=O)c3ccc(F)cc3Cl)n2)cc1OC	i
CCCN(CC1CCOC1)S(=O)(=O)c1ccc(Br)s1 (stereo not given)	19%[5.79 µM]
CCN(CC)c1ccc(C(=O)Nc2ccc3nc(N(CC)CC)cc(C)c3c2)cc1	-18%
Cc1ccc(C)c(S(=O)(=O)c2cn(C)c3cc(N4CCCCC4C)c(F)cc3c2=O)c1 (stereo not given)	11µM*
